Measured values published in PubChem BioAssay AID1626 (SRMLSC, 2009).
In all, about 220,000 compounds went through this assay and about 2,000 (0.91%) were called active. Not shown: some 2% with an inconclusive outcome. Rule as the data show it: inconclusive = inhibition above about 80% without an active follow-up result; inactive = below that; test concentration not stated here. Only a sample is shown. Potency and affinity values are given separately.

assay: M. tuberculosis H37Rv growth inhibitors, H37Rv strain (AID 1626); conditions: hits give high values, concentration not given here;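 also: bacteria incubated seven days before Alamar blue readout; 0% = bacteria only wells and 100% = bacteria with antibiotic wells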

Compound	inhibition
CCOC(=O)COc1cc(=O)n(CC)c2ccccc12	7.42% (inactive)
Cc1cc(NC(=O)/C=C/c2ccc(F)cc2)n(-c2nc3ccccc3[nH]2)n1	13.6% (inactive)
COc1ccc(/C=C/C(=O)Nc2cc(C)nn2-c2nc3ccccc3[nH]2)cc1	11.4% (inactive)
CCOC(=O)C(=O)Nc1cc(C)nn1-c1nc2ccccc2[nH]1	-8.84% (inactive)
Cc1cc(NC(=O)C2CCC2)n(-c2ccccn2)n1	2.03% (inactive)
COC(C[C@@H]1O[C@H]1[C@H](O)[C@@H](C)OCc1ccccc1)OC	-4.16% (inactive)
CCn1c2ccccc2c2nnc(NN)nc21	-7.42% (inactive)
O=C(/C(C=Nc1cccc(C(F)(F)F)c1)=C(/O)c1ccco1)C(F)(F)F	0.06% (inactive)
Cc1nn(C)c(C)c1NC(=O)CCl	-7.2% (inactive)
CCn1c(SCC(=O)N=Nc2c(O)[nH]c3ccccc23)nnc1-c1ccc(C(C)(C)C)cc1	-1.76% (inactive)
Cc1[nH]c2ccc(F)cc2c1CCNC(=O)C1CCCCC1C(=O)OCC(F)(F)F (centres undefined)	2.82% (inactive)
O=C(NCc1ccccc1)c1ccc(Br)cc1	-2.09% (inactive)
Cc1[nH]n(-c2ccccc2)c(=O)c1N=Nc1ccc2c(c1)OCCO2	-5.08% (inactive)
Cc1ccccc1N=Nc1c(C)[nH]n(-c2ccccc2)c1=O	-1.01% (inactive)
Cc1[nH]n(-c2ccccc2)c(=O)c1N=Nc1ccccc1	3.96% (inactive)
Cc1[nH]n(-c2ccccc2)c(=O)c1N=Nc1ccccc1O	5.76% (inactive)
Cc1nnc(NC(=O)CCSCCC(=O)Nc2nnc(C)s2)s1	1.24% (inactive)
COc1ccc(/C=C/C(=O)c2c(O)ccc3c(C)cc(=O)oc23)cc1	17.2% (inactive)
O=C(COC(=O)c1ccccc1Cl)NCCC1=CCCCC1	4.94% (inactive)
O=C(COC(=O)c1ccccc1O)NCCC1=CCCCC1	7.1% (inactive)
O=C(NCc1ccco1)C1CCN(Cc2ccc(F)cc2)CC1	1.23% (inactive)
COc1ccc(CNC(=S)Nc2cc(C)ccc2C)cc1	4.83% (inactive)

Compound	inhibition
C=CCn1c(SCC(=O)N2CCc3ccccc3C2)nc2ccccc2c1=O	-0.56% (inactive)
O=C1CC(c2ccccc2Oc2cccc(Cl)c2)C(n2cncn2)C(=O)C1C1NCCc2ccccc21 (centres undefined)	-9.29% (inactive)
Cc1cc(C)c2c(n1)sc1c(N3CCN(C)CC3)ncnc12	7.86% (inactive)
Cc1cc(C)c2c(n1)sc1c(N3CCN(CCO)CC3)ncnc12	18.8% (inactive)
Cc1ccc(NC(=O)NCC2CCN(Cc3cccc(Cl)c3)CC2)c(Cl)c1	33.5% (inactive)
CCc1cccc(CN2CCC(CNC(=O)Nc3ccc(Cl)cc3)CC2)c1	0.84% (inactive)
COCCn1c(COc2ccc(OC)cc2)nc2ccccc21	4.25% (inactive)
Cc1sc(NC(=O)C2CC(Cl)=CCC2C(=O)O)c(C#N)c1C (centres undefined)	-16.1% (inactive)
Cc1ccc(-c2nnn(CC(=O)N(c3ccc(F)cc3)C(C(=O)NC(C)(C)C)c3ccco3)n2)o1 (centres undefined)	-0.26% (inactive)
Cc1onc(-c2c(Cl)cccc2Cl)c1C(=O)c1ccccc1	-5.4% (inactive)
Cc1ccc(NC(NC(=O)c2cccs2)C(Cl)(Cl)Cl)cc1 (centres undefined)	21% (inactive)
Cc1ccccc1NC(NC(=O)c1cccs1)C(Cl)(Cl)Cl (centres undefined)	-3.03% (inactive)
Nc1nc(SCC(=O)Nc2ccccc2)[nH]c(=O)c1NC(=O)c1cccs1	-5.6% (inactive)
Cc1ccc2c(CC(=O)Nc3cccc(S(=O)(=O)N4CCOCC4)c3)coc2c1	5.42% (inactive)
CC(C)C(=O)NC(CC(=O)O)c1ccccc1 (centres undefined)	-15.2% (inactive)
Cc1nnc(SCC(=O)N/N=C/c2cc(Cl)c(O)c(Cl)c2)s1	-3.34% (inactive)
COC(=O)c1cc(-c2ccccc2)on1	45% (inactive)
Cc1cc(NC(=O)/C=C/c2ccccc2)no1	-1.33% (inactive)
O=C(Nc1ccc(N2CCOCC2)c(Cl)c1)c1cccnc1Cl	-3.3% (inactive)
Cc1cccn2c(=O)c(C=NCCO)c(Nc3ccc(Cl)cc3)nc12	2.37% (inactive)
COc1ccccc1NC(=O)c1c(C)oc2c1CCCC2	-16.9% (inactive)
Cc1cc(=O)oc(C)c1C(=O)Nc1cccc2ccccc12	7.53% (inactive)

Compound	inhibition
COc1cc(C(F)(F)F)nc(-c2ccccn2)n1	6.27% (inactive)
C#CCSc1cc(C(F)(F)F)nc(-c2ccccn2)n1	5.1% (inactive)
FC(F)(F)c1cc(Oc2ccccc2)nc(-c2ccccn2)n1	12.1% (inactive)
CCN(CC)c1cc(C(F)(F)F)nc(-c2ccccn2)n1	-2.81% (inactive)
O=C(O)CSc1cc(C(F)(F)F)nc(-c2ccccn2)n1	-6.21% (inactive)
CN(C)c1cc(C(F)(F)F)nc(-c2ccccn2)n1	3.02% (inactive)
FC(F)C(F)(F)c1cc(-c2ccc(Cl)cc2)n[nH]1	12.2% (inactive)
CNc1nnc(CSc2nc(C)cc(C)n2)s1	-5.32% (inactive)
O=C(c1cccc(C(F)(F)F)c1)C1CCCN(C(=O)CCCn2cncn2)C1 (centres undefined)	4.12% (inactive)
CN(CCCNC(=O)CSc1cc(=O)n(C)c2cc(Cl)ccc12)Cc1ccccc1	4.19% (inactive)
COc1ccc(NC(=O)c2noc(C(C)C)c2[N+](=O)[O-])cc1	-2.72% (inactive)
NS(=O)(=O)c1ccc(CNC(=S)NC2CC2)cc1	-2.38% (inactive)
CN(Cc1ccccc1)c1ccc(N2C(=O)CCC2=O)cc1[N+](=O)[O-]	-1.08% (inactive)
COc1ccccc1NS(=O)(=O)c1ccc(C(N)=O)cc1	-0.48% (inactive)
Cc1ccc2c(c1)N(CC(=O)N1CCCCC1c1cccnc1)C(=O)CO2 (centres undefined)	-4.68% (inactive)
CCO[C@@H]1OC(C(=O)NCc2nc3ccccc3[nH]2)=C[C@H](C(C)(C)C)[C@H]1CCCO	-3% (inactive)
Cc1ccc2c3c(cccc13)-c1ccccc1C2=O	10.1% (inactive)
C[C@H]1COC2=C1C(=O)C(=O)c1c2ccc2c1CCCC2(C)C	-2.33% (inactive)
Cc1ccc(C(=O)c2coc3c2C(=O)C(=O)c2ccccc2-3)cc1	-2.44% (inactive)
O=C1C(=O)c2c(C(=O)c3ccccc3)coc2-c2ccccc21	4.79% (inactive)
